Screening data deposited in PubChem by several laboratories.
Shown are actives, neighbours in structure and some others; about 1.3% of the full set was active somewhere.
S1P2 agonist = S1P2 receptor agonists, primary screen, cell-based; Sphingosine 1-phosphate receptor 2 (Homo sapiens), O95136; S1P2-expressing cell line, agonist reporter read-out; activation, % at 4.5 µM; 97,000 compounds, 0.46% hits; AID 729, 2007; in the data active = activation above about 16%;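 also: 0% = vehicle low control and 100% = maximal reference agonist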
GALR2 ag = GALR2 receptor agonists, primary screen, cell-based. activation, % (no concentration beside the values). 140,000 compounds, 0.48% hits. GALR2-expressing cells, agonist activation read-out. Galanin receptor type 2 (Homo sapiens), O43603; in the data active = activation above about 5%, passing the limit was not always enough;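 also: 0% = vehicle buffer wells and 100% = reference agonist at full effect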
Target sequence (O43603 whole entry, looked up): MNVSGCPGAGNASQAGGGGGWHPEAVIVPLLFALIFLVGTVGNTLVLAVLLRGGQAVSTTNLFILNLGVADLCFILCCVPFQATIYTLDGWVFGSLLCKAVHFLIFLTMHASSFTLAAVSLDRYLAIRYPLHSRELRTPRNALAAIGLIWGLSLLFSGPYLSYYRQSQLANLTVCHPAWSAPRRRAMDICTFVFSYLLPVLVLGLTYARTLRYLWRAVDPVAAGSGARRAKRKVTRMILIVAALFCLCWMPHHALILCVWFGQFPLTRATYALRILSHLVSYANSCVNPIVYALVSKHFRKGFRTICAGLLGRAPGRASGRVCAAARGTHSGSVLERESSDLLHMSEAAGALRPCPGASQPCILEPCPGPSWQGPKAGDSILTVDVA
GALR2 blocker = GALR2 antagonists in receptor-expressing cells, primary screen; 140,000 compounds, 0.39% hits; inhibition, % at 4 µM; Galanin receptor type 2 (Homo sapiens), O43603; antagonist mode; in the data active = inhibition above about 27%;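 also: cells stimulated with galanin 1-16 at roughly its EC80; 0% = agonist challenge control and 100% = basal control without agonist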
PTPN22 inh 2 = PTPN22 phosphatase inhibitors, primary screen, biochemical, DiFMUP fluorescence, 2 µM; Tyrosine-protein phosphatase non-receptor type 22 (Homo sapiens), Q9Y2R2; recombinant LYP catalytic domain; inhibition, % at 2 µM; 96,000 compounds, 0.21% hits; AID 640, 2007;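 active = inhibition at 2 µM at or above a set limit, the screen mean plus 3 SD, cut at about 24% in these data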;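 also: 0% = DMSO with enzyme and 100% = enzyme fully blocked by orthovanadate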
PTPN22 act = LYP phosphatase activators, primary screen, biochemical, DiFMUP fluorescence, 2 µM; activation, % at 2 µM; 96,000 compounds, 0.11% hits; recombinant LYP; 0 = plate median, 100 = signal doubled; AID 697, 2007; Tyrosine-protein phosphatase non-receptor type 22 (Homo sapiens), Q9Y2R2;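 active = activation at 2 µM above a set limit, the mean plus 5 SD, cut at about 37% in these data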
S1P2 antag = human S1P2 receptor antagonists, primary screen, cell-based | Sphingosine 1-phosphate receptor 2 (Homo sapiens), O95136 | cell-based S1P2 antagonist assay, inhibition at 5 uM | inhibition, % at 5 µM | 97,000 compounds, 0.21% hits | AID 736, 2007; in the data active = inhibition above about 45%;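 also: CRE beta-lactamase reporter cells expressing human S1P2 stimulated with S1P; 0% = agonist at EC80 alone and 100% = agonist plus reference antagonist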
GALR2 ag confirm = GALR2 agonists, retest of hits, confirmation, cell-based; activation, % at 5.6 µM; AID 864, 2007; 460 compounds, 10% hits; GALR2-expressing cells, agonist activation; shares compounds with GALR2 ag; in the data active = activation above about 8.4%;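 also: 0% = buffer-only vehicle wells and 100% = full reference agonist response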
BLA activ ctr = activators of NFAT-driven beta-lactamase reporter, confirmation, counter-screen for GALR2 agonist project, CHO NFAT-bla cells, FRET readout. beta-lactamase FRET activation. shares compounds with GALR2 ag. activation, % at 5.6 µM. AID 865, 2007. 460 compounds, 10% hits;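 active = activation above the screen-wide mean activation plus 3 SD, cut at about 8% in these data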;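 also: 0% = DMSO with PBS wells and 100% = thapsigargin positive control wells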
Active calls of the source: *; i = inactive; / = no result shown.

SMILES | S1P2 agonist | GALR2 ag | GALR2 blocker | PTPN22 inh 2 | PTPN22 act | S1P2 antag | GALR2 ag confirm | BLA activ ctr
Cc1ccc(OCCn2c(C)c(/C=N/n3cnnc3)c3ccccc32)cc1 | 6 | 9.1* | -7 | 3 | -6 | -28 | 4 | -2
CSC1=NC2(CC(c3ccccc3)Oc3cc(O)ccc32)CC(C)(C)N1 (stereo not given) | 1 | 20* | -20 | -6 | 5 | -15 | 9.2* | 78*
COc1ccc(Cn2c(SCc3ccccc3C)nc3cc(OC)c(OC)cc3c2=N)cc1 | -6 | 9.1* | -8 | 22 | -19 | 6 | 8.8* | 6
CC(=O)N(Cc1cc(=O)[nH]c2ccccc12)c1ccc(C)cc1 | -6 | -1 | -1 | 3 | -4 | i | / | /
COC(=O)C1CCN(C(=O)COC(=O)CC(NC(C)=O)c2ccccc2)CC1 (stereo not given) | -1 | -1 | 1 | -16 | 12 | -4 | / | /
O=C(NCCc1ccccc1)c1ccc(CS(=O)(=O)Cc2ccccc2F)o1 | -1 | 9 | -2 | 4 | -4 | 3 | -1 | -1
O=C(Cc1ccccc1)Nc1scc(-c2ccccc2)c1C(=O)N1CCOCC1 | -10 | -4 | 2 | 0 | 3 | 15 | / | /
CCOC(=O)Cn1c(=NC(=O)c2cccs2)sc2cc(C(=O)OC)ccc21 | / | 14* | -1 | / | / | / | -1 | -2
CCN(CC)S(=O)(=O)c1ccc(N/N=C/c2cc(OC)c(OC)cc2OC)nc1 | / | 49* | 9 | / | / | / | 21* | 33*
COC(=O)CCS(=O)(=O)c1nc(-c2ccccc2)cc(C(F)(F)F)n1 | -2 | 11 | 8 | 5 | -2 | -11 | 0 | 2
COc1ccc(-c2cnnn2-c2ccc(NC(=O)c3ccco3)cc2)cc1OC | 7 | 20* | 7 | -14 | 12 | -33 | 0 | -1
COc1ccc(Cc2nc(C(=O)Nc3ccc(OC)cc3)cs2)cc1 | -6 | 27* | -5 | -5 | 4 | 0 | -2 | -4
Cc1ccc(COCC(CC(C)C)N2CCN(C(=O)c3cccc(C(F)(F)F)c3)CCC2=O)cc1 (stereo not given) | / | 8.9* | -13 | / | / | / | 0 | -4
Cc1cccc2sc(NNC(=O)c3ccc(S(=O)(=O)N4CC(C)CC(C)C4)cc3)nc12 (stereo not given) | / | 33* | 8 | / | / | / | 8 | -3
CCc1cc2c(CN3CCN(CCO)CC3)cc(=O)oc2cc1O | 4 | 11 | -3 | 4 | -5 | 11 | 1 | 4
CC(=O)N1N=C(c2ccc(C)cc2)OC1c1ccc(C)cc1 (stereo not given) | -3 | 77* | -8 | 0 | 1 | -6 | -1 | 0
COc1ccc(OCCNc2cc(N3CCCCC3)ccc2[N+](=O)[O-])cc1 | -1 | -3 | 2 | 2 | 0 | -33 | / | /
COc1cccc(C2C(C(=O)Nc3nc4ccccc4s3)=C(C)NC3=C2C(=O)CC(C)(C)C3)c1OC (stereo not given) | 11 | 6 | 1 | 6 | -4 | -17 | / | /
O=C(Cc1ccccc1)NCC(=O)OCC(=O)c1ccc(OC(=O)c2ccccc2)cc1 | -6 | -2 | -4 | 14 | -14 | 7 | / | /
O=C1c2ccccc2C(=O)N1CCC1=CCCCC1 | -6 | -1 | 0 | 1 | 1 | 12 | / | /
COc1ccc(-c2nnc(-c3ccc(OCC(C)C)cc3)o2)cc1 | -3 | 14* | -4 | 22 | -21 | 0 | -1 | -2
C=CCNc1ncnc2c1[nH]c1ccccc12 | -2 | -2 | 24 | 8 | -8 | -5 | / | /
CCC(CC)C(=O)Nc1cc(C(=O)NCCc2ccccc2)ccc1Cl | -5 | -2 | -4 | -9 | 12 | 0 | / | /
O=c1[nH]c(/C=C/c2ccccc2OC(F)F)nc2c1cnn2-c1ccccc1 | / | 15* | -11 | / | / | / | 8.8* | 4
CC(NC1CCCC1)C(=O)Nc1ccccc1-c1ccccc1 (stereo not given) | -9 | 12* | 9 | 0 | 0 | -10 | -1 | -1
